Test [1] in a line: reducers of endogenous Her2 protein level, primary screen, SKBR3 breast tumor cells, AlphaScreen, ATP viability (AID 461;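 active means Her2 level under about 52% in both replicate screens, with viability over 70% of control, limit read from the data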;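 on Her2 level: lower value means less Her2 protein in the cells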;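 on viability: percent of carrier control wells set as 100% viability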). The note with it: 18-24 h, measured here: SKBR3 viability, ATP luminescence, at 10 µM. On the technique in general: In Alpha technology, singlet oxygen from a donor bead excites a nearby acceptor bead.
The target of test [2] is Receptor tyrosine-protein kinase erbB-2 (Homo sapiens) (UniProt P04626). Described as above. The note with it: 18-24 h, at 10 µM, stronger effect = lower value.
Chain of Receptor tyrosine-protein kinase erbB-2 (Homo sapiens) (P04626 whole entry, looked up): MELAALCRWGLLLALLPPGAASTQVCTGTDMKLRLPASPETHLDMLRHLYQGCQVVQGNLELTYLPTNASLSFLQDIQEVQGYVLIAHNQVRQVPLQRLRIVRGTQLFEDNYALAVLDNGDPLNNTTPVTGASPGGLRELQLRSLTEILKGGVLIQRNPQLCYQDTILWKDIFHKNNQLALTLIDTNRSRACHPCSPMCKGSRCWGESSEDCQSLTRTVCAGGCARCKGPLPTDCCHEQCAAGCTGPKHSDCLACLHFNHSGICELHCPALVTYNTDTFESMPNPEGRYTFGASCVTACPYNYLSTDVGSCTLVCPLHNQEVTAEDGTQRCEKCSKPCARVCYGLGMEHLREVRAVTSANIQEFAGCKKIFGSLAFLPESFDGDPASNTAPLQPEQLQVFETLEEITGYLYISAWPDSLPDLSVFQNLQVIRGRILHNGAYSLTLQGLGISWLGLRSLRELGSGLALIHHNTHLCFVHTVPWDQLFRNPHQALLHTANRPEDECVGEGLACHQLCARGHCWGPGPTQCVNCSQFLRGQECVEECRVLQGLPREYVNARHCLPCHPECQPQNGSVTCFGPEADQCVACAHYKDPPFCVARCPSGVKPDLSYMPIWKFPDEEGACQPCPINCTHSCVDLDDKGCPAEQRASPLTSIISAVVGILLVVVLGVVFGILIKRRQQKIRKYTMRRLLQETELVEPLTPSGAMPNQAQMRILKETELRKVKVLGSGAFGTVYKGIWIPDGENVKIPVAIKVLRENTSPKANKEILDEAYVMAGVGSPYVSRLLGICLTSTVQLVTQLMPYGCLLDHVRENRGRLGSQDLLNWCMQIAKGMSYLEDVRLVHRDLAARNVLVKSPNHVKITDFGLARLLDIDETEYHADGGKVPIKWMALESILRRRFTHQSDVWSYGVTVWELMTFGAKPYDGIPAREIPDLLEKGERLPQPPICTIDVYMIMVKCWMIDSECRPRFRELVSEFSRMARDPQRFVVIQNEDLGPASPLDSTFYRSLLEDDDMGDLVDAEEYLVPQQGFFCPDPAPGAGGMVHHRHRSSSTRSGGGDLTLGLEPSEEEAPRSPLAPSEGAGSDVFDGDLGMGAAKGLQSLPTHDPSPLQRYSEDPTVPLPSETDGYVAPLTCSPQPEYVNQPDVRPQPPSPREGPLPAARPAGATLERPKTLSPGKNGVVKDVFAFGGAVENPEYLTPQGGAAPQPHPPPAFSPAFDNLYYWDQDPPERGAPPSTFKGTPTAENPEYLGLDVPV
Test [3] can be described thus: SK-BR-3 cell growth inhibitors, pilot screen, 24 h, human (AID 572;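 active means viability at or below 10% of carrier control in both of two separate runs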;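 further: compound exposure lasted between 18 and 24 h rather than exactly 24 h; 100% = carrier-treated control wells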). Particulars: SK-BR-3 viability, CellTiter-Glo luminescence, at 10 µM, stronger effect = lower value.
Test [4] in a line: HUVEC growth inhibition – cell-based, human, primary screen (AID 575;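 active means viability at or below 30% in both replicate assays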;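 further: 100% = median of untreated cell wells with 0.1% DMSO on each plate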). The note with it: HUVEC proliferation, CellTiter-Glo luminescence, 72 h; at 10 µM; stronger effect = lower value. In general terms: ATP-based viability assays read luminescence as a measure of living cells.
The nature of test [5]: growth inhibitors of H69AR lung tumor, primary screen, human, duplicate replicates (AID 580;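 active means viability at or under a set limit in both replicates, limit being median viability minus 3 SD, cut at about 48% in these data, passing the limit was not always enough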;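 further: 100% = mean luminescence of untreated wells and 0% = no signal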). Particulars: H69AR lung tumor cells viability, ATP luminescence, 72 h; at 10 µM; stronger effect = lower value.
The nature of test [6]: reversal of MRP1-mediated doxorubicin resistance, pilot screen, H69AR cells, doxorubicin co-treatment (AID 601). Particulars: CellTiter-Glo, 72 h, at 10 µM; for differential viability (reversal): stronger effect = higher value.
A short description of test [7]: 384-well plate pilot, post-Golgi transport modulator project, inhibition of yeast transport mutant growth (AID 636; in the data active means inhibition above about 31%). Particulars: absorbance 615 nm, about 18 h, stronger effect = higher value.
Test [8] can be described thus: growth suppression of yeast trafficking mutant, preliminary HTS, modulators of trafficking downstream of Golgi apparatus project, 1536-format plate, OD 615 nm (AID 637; in the data active means inhibition above about 30%). The note with it: yeast transport mutant growth, absorbance 615 nm, 18 h; stronger effect = higher value.
A short description of test [9]: OD615 S. cerevisiae growth inhibition, permissive medium, pilot counter-assay, permissive growth control for S. cerevisiae lifespan shortening project (AID 705;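 active means growth inhibition above 25% in both replicates, a cutoff set 3 SD above the mean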). The note with it: OD615, 24 h, at 10 µM, stronger effect = higher value.
Test [10] can be described thus: Restrictive medium S. cerevisiae growth inhibition, OD615, pilot screen of yeast lifespan reduction project, restrictive growth control (AID 706;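 active means growth inhibition above a set limit, 3 SD over mean compound inhibition, in both replicates, cut at about 43% in these data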;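 further: modified DeaD lifespan yeast strain shifted to restrictive glucose medium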). Particulars: OD615, 48 h, at 10 µM, stronger effect = higher value.
Test [11] in a line: viability gain of MRP-1-high H69AR cells under doxorubicin, pilot screen, MRP-1 activator project, CellTiter-Glo, duplicate (AID 807;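 active means viability increase at or above a cutoff of the median across tested compounds plus 3 SD, cut at about 8.5% in these data, passing the limit was not always enough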;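 further: compound pretreatment 18-22 h then 72 h combined with doxorubicin; 0% = doxorubicin alone and 100% = vehicle without doxorubicin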). The note with it: H69AR viability with doxorubicin, CellTiter-Glo luminescence; at 10 µM; stronger effect = higher value.
A short description of test [12]: growth suppression of beta-catenin knockout HCT116, pilot screen, human colon tumor cells (AID 823;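 active means cell viability at or below a set limit in both duplicate runs, the limit being the all-compound median minus 4 SD, cut at about 23% in these data, passing the limit was not always enough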;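 further: 0% = wells killed by 20 µM Hyamine and 100% = untreated DMSO cell wells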). The note with it: CellTiter-Glo, 60 h, at 10 µM, stronger effect = lower value.
A short description of test [13]: growth suppression of PTEN-deleted HCT116, pilot screen, cell-based, HCT116 clonal line, CellTiter-Glo (AID 824;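 active means viability at or below 27.92% in each of two runs, the all-compound median minus 4 SD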;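 further: 0% = 20 µM Hyamine control and 100% = vehicle cell control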). The note with it: 60 h, at 10 µM, stronger effect = lower value.
The nature of test [14]: inhibitors of the yeast RAM network, pilot screen, dse1pr::URA3 reporter, 5-FOA selection (AID 869;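 active means inhibition over a set limit, the all-compound mean plus 3 SD, in both replicate runs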;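 further: 0% = DMSO wells with no growth and 100% = 10 µM 1-NA-PP1 with full growth; RAM network block rescues cells from 5-FOA so hits raise OD615 growth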). The note with it: S. cerevisiae dse1pr::URA3 5-FOA growth, OD615, 2 d; at 10 µM; stronger effect = higher value; strain carries analog-sensitive mutant Cbk1 kinase.
The nature of test [15]: RAM signaling pathway blockade in yeast – S. cerevisiae, Pdr1DBD-CYC8 efflux-inhibited sensitized strain, primary screen (AID 1298;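 active means RAM network inhibition above 8.4% in each of two replicates, 3 SD over the compound average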;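 further: 0% = DMSO untreated cells without growth and 100% = 10 µM 1-NA-PP1 full growth; higher means more yeast growth rescued from 5-FOA killing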). The note with it: S. cerevisiae cbk1-as DSE1-URA3 strain, 5-FOA growth OD615, 2 d; at 50 µM; stronger effect = higher value.
The mark [16] stands for this setting: H69AR cells + 2 uM doxorubicin, measured here: viability with 2 uM doxorubicin, stronger effect = lower value.
Setting [17] is: H69AR cells, compound alone cytotoxicity.

Each structure is given as a SMILES string. Inconclusive results are not listed. Activity calls are given as the source filed them.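 How the source made its calls, unless noted: active means viability loss from added drug above about 55%, and viability with drug at most 40%, in both replicates (limit read from the data, passing the limit was not always enough); inconclusive means both conditions met in only one replicate; inactive means neither replicate meets both conditions.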

From PubChem BioAssay come the findings set out here.

As a reminder, the viability is a read-out of living cells in per cent, often relative to untreated cells. Broadly, the inhibition is the change of the read-out against control, counted positive when it falls. As for `O=C(c1ccc(Br)o1)N(Cc1ccccc1)c1ccccn1`, the viability was 93.5% in test [1]; 93.5% (inactive) in test [3]; 99.6% (inactive) in test [4]; 92.9% (inactive) in test [5]; 90.7% in test [6] (setting [16]); 92.9% in test [6] (setting [17]). Moreover, the viability in test [12] was 94.9% (inactive); in [13] it was 84% (inactive). Moreover, the Her2 level in test [2] is 102% (inactive). Besides, the differential viability (reversal) in test [6] (H69AR cells + 2 uM doxorubicin) is 2.17% (inactive). In addition, the inhibition in [7] is 1.49% (inactive); in [8], -0.98% (inactive); in [14], 1.94% (inactive). Moreover, the growth inhibition in test [9] is -3.17% (inactive); in [10] it was -6.46% (inactive). The viability increase in test [11] is -6.28% (inactive). The RAM network inhibition in [15] is 12% (inactive).
Turning to `COC(=O)Cn1c(=NC(=O)CSCC(=O)Nc2cc(C)on2)sc2ccccc21`, the viability in test [1] was 89%; in test [3], 89% (inactive); in test [4], 90.4% (inactive); in [5], 88.5% (inactive); in [6] (setting [16]), 85.5%; in test [6] (setting [17]), 88.5%. Also, the viability in test [12] is 99.3% (inactive); in [13] it was 96.9% (inactive). The Her2 level in test [2] is 90% (inactive). The differential viability (reversal) in [6] (H69AR cells + 2 uM doxorubicin) was 3% (inactive). Further, the inhibition in test [7] is -5.07% (inactive); in [8], -3.5% (inactive). Besides, the growth inhibition in test [9] is -6.84% (inactive); in [10] it was -19.8% (inactive). Besides, the viability increase in test [11] is -0.92% (inactive). The RAM network inhibition in test [15] is 7.51% (inactive).
For `Cc1occc1C(=O)N1CCN(Cc2ccccc2)CC1`, the viability in test [1] was 85.5%; in [3], 85.5% (inactive); in test [4], 98.1% (inactive); in test [5] it was 89.3% (inactive); in [6] (setting [16]), 86%; in [6] (setting [17]) it was 89.3%. For the same molecule, the values for the viability in [12] and in [13] were 94.7% (inactive) and 97.6% (inactive), respectively. Besides, the Her2 level in [2] is 89% (inactive). The differential viability (reversal) in test [6] (H69AR cells + 2 uM doxorubicin) is 3.23% (inactive). The inhibition is 0.26% (inactive) in test [7] and -5.5% (inactive) in test [8]. Further, the growth inhibition in test [9] is -0.31% (inactive); in [10] it was -15.5% (inactive). Also, the viability increase in test [11] was -1.95% (inactive). In addition, the RAM network inhibition in test [15] was 2.68% (inactive).
Regarding `C=CCn1c(SC(C)C(=O)NC2(C#N)CCCCC2)nnc1-c1ccc(OC)cc1` (stereo not drawn), the viability was 90% in [1]; 90% (inactive) in [3]; 109% (inactive) in [4]; 92.2% (inactive) in test [5]; 78.3% in [6] (setting [16]); 92.2% in test [6] (setting [17]). In addition, the figures for the viability in test [12] and in test [13] were 90% (inactive) and 87.7% (inactive), respectively. For the same molecule, in test [2], the Her2 level is 73.5% (inactive). Also, the differential viability (reversal) in test [6] (H69AR cells + 2 uM doxorubicin) was 13.9% (inactive). The inhibition in test [7] was -7.07% (inactive); in [8] it was -5.25% (inactive); in test [14] it was 1.29% (inactive). In addition, the growth inhibition in test [9] was -4.51% (inactive); in test [10], -9.22% (inactive). Besides, the viability increase in [11] is -2.25% (inactive). In addition, in test [15], the RAM network inhibition is 0.47% (inactive).
Consider `CN(C)C(=O)N1CCN(C(=O)c2ccco2)CC1`, for which the viability in test [1] is 116%; in test [3] it was 116% (inactive); in test [4] it was 94.6% (inactive); in test [5] it was 101% (inactive); in [6] (setting [16]), 94.6%; in test [6] (setting [17]) it was 101%. Further, the viability in test [12] is 102% (inactive); in [13], 99.5% (inactive). The Her2 level in [2] is 114% (inactive). Besides, the differential viability (reversal) in test [6] (H69AR cells + 2 uM doxorubicin) was 6.83% (inactive). Besides, the inhibition was 2.4% (inactive) in [7], -3.83% (inactive) in test [8] and 2.13% (inactive) in test [14]. Also, the figures for the growth inhibition in test [9] and in [10] were 1.14% (inactive) and 8.06% (inactive), respectively. The viability increase in test [11] was -1.78% (inactive). For the same molecule, the RAM network inhibition in [15] was 0.72% (inactive).
